Experimental findings from the supplement of paper PMC10849652 are described below.

The full data set covers some 7,900 targets. This sample favours those with a hit. About 0.6% of all pairs of compound and target were hits. A number with no mark means an inactive call.

Chain of UniProt Q9H267 (Q9H267 whole entry, looked up): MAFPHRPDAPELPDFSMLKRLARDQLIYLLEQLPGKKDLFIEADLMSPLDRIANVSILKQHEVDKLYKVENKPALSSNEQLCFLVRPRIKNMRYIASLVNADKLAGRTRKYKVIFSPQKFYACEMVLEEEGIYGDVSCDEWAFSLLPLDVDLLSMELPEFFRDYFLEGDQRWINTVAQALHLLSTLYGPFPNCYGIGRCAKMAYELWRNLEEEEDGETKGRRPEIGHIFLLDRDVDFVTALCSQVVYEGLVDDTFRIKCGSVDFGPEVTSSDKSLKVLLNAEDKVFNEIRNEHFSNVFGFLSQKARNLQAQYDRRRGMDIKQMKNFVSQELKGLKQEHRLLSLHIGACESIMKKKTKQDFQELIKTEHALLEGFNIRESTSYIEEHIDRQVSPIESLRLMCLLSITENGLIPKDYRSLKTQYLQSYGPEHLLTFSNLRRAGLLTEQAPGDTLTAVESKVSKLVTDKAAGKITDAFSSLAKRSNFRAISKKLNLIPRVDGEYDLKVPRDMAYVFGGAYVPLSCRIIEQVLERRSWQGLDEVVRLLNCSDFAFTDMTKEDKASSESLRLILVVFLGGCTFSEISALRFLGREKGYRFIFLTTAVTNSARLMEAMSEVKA
Chain of UniProt A0PJW6 (A0PJW6 whole entry, looked up): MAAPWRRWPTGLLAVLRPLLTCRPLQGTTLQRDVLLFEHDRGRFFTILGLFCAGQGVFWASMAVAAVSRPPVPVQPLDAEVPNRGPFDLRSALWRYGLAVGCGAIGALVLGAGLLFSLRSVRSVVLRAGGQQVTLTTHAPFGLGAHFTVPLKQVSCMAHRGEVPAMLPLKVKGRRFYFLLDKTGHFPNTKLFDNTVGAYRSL
Chain of UniProt O15213 (O15213 whole entry, looked up): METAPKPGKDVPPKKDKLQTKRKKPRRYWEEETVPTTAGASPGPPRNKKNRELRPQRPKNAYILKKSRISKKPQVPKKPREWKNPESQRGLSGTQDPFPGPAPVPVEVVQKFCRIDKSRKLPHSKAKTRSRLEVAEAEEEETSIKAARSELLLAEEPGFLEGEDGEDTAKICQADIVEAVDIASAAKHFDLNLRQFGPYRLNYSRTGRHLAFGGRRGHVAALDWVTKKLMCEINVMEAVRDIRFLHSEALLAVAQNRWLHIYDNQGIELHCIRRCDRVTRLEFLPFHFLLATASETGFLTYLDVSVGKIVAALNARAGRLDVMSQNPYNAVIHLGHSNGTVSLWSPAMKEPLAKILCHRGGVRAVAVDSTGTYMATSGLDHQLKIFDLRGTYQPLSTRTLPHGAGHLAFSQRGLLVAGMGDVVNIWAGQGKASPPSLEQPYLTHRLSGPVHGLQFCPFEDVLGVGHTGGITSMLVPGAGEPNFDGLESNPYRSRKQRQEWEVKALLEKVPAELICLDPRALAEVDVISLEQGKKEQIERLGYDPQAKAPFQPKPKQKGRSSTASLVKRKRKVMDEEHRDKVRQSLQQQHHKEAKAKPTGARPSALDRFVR
Chain of UniProt Q7Z5K2 (Q7Z5K2 whole entry, looked up): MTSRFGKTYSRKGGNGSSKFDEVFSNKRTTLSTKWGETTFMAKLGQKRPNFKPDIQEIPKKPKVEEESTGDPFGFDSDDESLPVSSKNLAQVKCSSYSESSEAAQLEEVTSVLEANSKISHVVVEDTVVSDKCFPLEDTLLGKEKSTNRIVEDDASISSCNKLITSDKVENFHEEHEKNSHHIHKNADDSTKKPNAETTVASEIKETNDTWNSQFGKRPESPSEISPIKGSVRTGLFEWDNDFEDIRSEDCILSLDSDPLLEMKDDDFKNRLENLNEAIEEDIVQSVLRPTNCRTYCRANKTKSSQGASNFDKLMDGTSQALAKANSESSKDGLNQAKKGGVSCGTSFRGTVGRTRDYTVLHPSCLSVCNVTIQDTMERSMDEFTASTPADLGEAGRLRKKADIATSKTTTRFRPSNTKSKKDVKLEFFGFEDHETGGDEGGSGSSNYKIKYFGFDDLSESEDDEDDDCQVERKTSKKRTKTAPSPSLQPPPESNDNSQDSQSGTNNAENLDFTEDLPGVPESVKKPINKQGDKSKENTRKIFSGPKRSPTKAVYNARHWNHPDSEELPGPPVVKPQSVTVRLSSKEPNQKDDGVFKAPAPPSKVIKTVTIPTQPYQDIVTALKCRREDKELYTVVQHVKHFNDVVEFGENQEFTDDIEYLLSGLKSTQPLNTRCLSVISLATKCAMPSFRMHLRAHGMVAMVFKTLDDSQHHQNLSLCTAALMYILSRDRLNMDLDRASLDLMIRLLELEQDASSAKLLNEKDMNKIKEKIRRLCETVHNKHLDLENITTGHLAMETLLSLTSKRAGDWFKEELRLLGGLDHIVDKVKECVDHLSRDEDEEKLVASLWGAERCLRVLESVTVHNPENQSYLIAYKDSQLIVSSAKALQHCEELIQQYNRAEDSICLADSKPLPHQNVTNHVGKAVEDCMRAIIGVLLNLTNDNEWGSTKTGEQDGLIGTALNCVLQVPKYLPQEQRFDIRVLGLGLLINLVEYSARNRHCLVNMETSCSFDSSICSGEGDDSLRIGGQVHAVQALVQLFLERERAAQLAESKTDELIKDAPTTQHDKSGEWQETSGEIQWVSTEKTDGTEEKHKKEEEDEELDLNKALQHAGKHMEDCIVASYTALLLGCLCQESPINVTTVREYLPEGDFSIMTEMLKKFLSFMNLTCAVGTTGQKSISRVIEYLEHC
Chain of UniProt P22314 (P22314 whole entry, looked up): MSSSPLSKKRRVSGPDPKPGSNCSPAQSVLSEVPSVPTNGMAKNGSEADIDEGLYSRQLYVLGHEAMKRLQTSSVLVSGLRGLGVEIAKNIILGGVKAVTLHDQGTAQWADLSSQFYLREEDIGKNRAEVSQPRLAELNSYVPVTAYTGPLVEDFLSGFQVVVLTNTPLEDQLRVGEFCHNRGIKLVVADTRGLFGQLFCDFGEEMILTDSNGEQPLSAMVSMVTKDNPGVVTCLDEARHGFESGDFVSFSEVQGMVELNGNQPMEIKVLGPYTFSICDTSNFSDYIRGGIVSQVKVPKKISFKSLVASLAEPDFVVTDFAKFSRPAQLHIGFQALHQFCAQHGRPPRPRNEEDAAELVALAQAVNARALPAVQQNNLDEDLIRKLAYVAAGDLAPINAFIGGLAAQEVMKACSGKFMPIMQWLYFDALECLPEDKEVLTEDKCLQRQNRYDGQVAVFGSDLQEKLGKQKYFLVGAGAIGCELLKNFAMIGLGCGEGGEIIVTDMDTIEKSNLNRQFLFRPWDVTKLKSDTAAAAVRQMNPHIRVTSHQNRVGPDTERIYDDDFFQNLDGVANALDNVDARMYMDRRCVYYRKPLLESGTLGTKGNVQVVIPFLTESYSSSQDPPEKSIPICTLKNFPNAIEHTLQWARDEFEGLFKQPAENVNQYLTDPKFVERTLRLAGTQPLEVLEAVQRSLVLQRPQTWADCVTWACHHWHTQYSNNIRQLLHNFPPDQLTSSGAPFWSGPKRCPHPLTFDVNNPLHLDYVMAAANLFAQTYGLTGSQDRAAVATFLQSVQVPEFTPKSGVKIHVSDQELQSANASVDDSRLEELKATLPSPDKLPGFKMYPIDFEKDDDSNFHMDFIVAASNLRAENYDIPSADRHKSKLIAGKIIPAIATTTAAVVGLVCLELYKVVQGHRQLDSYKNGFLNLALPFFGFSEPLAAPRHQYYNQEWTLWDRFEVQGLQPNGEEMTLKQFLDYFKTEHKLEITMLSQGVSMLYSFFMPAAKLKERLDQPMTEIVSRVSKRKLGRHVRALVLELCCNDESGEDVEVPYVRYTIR
Chain of UniProt Q8IZ69 (Q8IZ69 whole entry, looked up): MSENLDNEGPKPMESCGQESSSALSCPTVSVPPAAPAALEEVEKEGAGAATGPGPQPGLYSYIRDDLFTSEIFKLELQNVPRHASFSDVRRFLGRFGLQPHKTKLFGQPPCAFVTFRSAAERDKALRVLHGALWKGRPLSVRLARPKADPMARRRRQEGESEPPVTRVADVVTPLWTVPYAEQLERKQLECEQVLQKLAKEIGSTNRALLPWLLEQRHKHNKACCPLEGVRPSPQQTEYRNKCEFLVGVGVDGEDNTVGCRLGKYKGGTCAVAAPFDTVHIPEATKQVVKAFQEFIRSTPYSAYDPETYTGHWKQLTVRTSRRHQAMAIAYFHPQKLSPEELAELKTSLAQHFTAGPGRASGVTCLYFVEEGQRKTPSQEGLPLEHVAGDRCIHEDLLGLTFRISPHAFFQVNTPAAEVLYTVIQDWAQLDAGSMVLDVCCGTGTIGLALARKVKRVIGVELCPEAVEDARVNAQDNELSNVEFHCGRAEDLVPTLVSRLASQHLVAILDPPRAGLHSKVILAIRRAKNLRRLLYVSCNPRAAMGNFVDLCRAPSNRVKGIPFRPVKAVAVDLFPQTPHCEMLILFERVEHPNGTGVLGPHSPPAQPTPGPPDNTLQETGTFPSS
Chain of UniProt Q7Z6J8 (Q7Z6J8 whole entry, looked up): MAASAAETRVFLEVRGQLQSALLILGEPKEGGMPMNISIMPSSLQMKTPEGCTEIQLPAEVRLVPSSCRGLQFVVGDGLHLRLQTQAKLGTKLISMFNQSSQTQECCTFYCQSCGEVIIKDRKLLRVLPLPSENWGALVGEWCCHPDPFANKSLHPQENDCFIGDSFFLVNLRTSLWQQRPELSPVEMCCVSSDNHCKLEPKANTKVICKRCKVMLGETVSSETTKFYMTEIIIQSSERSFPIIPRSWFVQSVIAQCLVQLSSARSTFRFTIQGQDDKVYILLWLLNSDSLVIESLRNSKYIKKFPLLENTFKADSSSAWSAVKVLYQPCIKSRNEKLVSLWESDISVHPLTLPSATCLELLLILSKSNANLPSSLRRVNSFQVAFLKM
Chain of UniProt Q86TN4 (Q86TN4 whole entry, looked up): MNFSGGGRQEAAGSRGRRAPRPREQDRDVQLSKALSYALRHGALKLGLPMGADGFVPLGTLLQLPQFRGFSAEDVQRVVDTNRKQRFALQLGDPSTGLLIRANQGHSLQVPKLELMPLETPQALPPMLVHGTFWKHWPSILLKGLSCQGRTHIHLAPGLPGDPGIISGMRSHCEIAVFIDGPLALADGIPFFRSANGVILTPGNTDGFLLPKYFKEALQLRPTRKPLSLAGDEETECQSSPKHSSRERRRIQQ
Chain of UniProt Q9UDW1 (Q9UDW1 whole entry, looked up): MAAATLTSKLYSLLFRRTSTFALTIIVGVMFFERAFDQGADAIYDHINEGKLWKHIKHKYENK

Compound in this assay: c1cn2cc(-c3ccc4cn[nH]c4c3)nc(Nc3ccc(N4CCOCC4)cc3)c2n1 [entospletinib]
As to the kind of experiment: log2 fold change, soluble protein after heating vs DMSO (PISA); higher = thermal stabilisation; K562 cells, 10 uM, 30 min; active = over 0.2 and 3.5 SD of the protein, either way, in both replicates (recomputed). The gist of the method:
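Aliquots of K562 cells (2×10^6 cells/mL) treated with 10 μM compound for 30 min were heated for 3 min over 48°C-58°C. After pooling and extraction in PBS with 0.5% NP-40 at 4°C, soluble protein from a 21,000xg, 90 min spin was quantified by TMTpro 16plex LC-MS/MS with channel sums equalised. Thermal stability is expressed against control samples, from duplicates, as a log2 fold change.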
Turning to UHRF1BP1 (UniProt Q6BDS2), the log2 fold change is 0.015.

For the target VPS28 (UniProt Q9UK41), the log2 fold change was -0.039. On to XPNPEP1 isoform 3 (UniProt Q9NQW7), for which the log2 fold change is -0.027.

Take WDHD1 (UniProt O75717): the log2 fold change is -0.019. In the case of UTP3 (UniProt Q9NQZ2), the log2 fold change is -0.009. On to TMEM9 (UniProt Q9P0T7), for which the log2 fold change is -0.05.

Regarding TMEM214 (UniProt Q6NUQ4), the log2 fold change was -0.015. TRMT10C (UniProt Q7L0Y3): the log2 fold change is -0.043.

TRIP10 isoform 2 (UniProt Q15642): the log2 fold change was 0.062. As for TRPT1 isoform 4 (UniProt Q86TN4), the log2 fold change is 0.051. For the target UBA6, the log2 fold change was 0.014. Regarding TRMT2A (UniProt Q8IZ69), the log2 fold change is 0.1. For the target VPS8 (UniProt Q8N3P4), the log2 fold change is 0.034. For TMEM223 (UniProt A0PJW6), the log2 fold change was 0.047. For UBE3D (UniProt Q7Z6J8), the log2 fold change was 0.091. As for VDAC1 (UniProt P21796), the figure is -0.012; as for UBA1 (UniProt P22314), -0.025.

Consider TMEM268 isoform 3 (UniProt Q5VZI3), for which the log2 fold change was -0.054. The result for VAMP7 (UniProt P51809) reads -0.032; that for UQCR10 (UniProt Q9UDW1), -0.002; that for TXNL1 (UniProt O43396), 0.034. On to TMEM63B (UniProt Q5T3F8), for which the log2 fold change is 0.011.

On to WDR46 (UniProt O15213), for which the log2 fold change was 0.01.

Consider VTA1 (UniProt Q9NP79), for which the log2 fold change is -0.005. Turning to TRAPPC11 (UniProt Q7Z392), the log2 fold change is 0.012.

For the target TTI1 (UniProt O43156), the log2 fold change was 0.1. With TRAPPC8 (UniProt Q9Y2L5), the log2 fold change was 0.004. As for WRB (UniProt O00258), the log2 fold change is 0.005. Take UBE4B isoform 4 (UniProt O95155): the log2 fold change was -0.03.

TP53BP1 isoform 2 (UniProt Q12888): the log2 fold change was 0.087. As for TPP1 (UniProt O14773), the figure is -0.018; as for XRCC6 (UniProt P12956), 0. As for TSC2 (UniProt P49815), the log2 fold change is -0.17. On to VPS33B (UniProt Q9H267), for which the log2 fold change is 0.008.

On to VPS72 isoform 2 (UniProt Q15906), for which the log2 fold change is 0.112. The result for TXNL4B (UniProt Q9NX01) reads 0.002; that for UFL1 (UniProt O94874), -0.025. The result for UBA52 (UniProt P62987) reads 0.159. WAPL isoform 3 (UniProt Q7Z5K2): the log2 fold change is -0.037. Turning to UGDH (UniProt O60701), the log2 fold change is -0.033.
